Holding throughout (experiment): NCI-60 one-dose screen, 48 h (100 = growth as untreated, 0 = no growth, -100 = all killed)
What all share (conditions): 10 µM unless noted

Test [1] has as its system NCI-H23 lung.
For test [2], the system named is NCI-H226 lung.
The subject of test [3] is NCI-H322M lung.
The test system of test [4] is HOP-62 NSCLC.
Test [5] relates to NCI-H460 lung.
The test system of test [6] is HOP-92 NSCLC.
The subject of test [7] is NCI-H522 lung.
Test [8] relates to A549/ATCC NSCLC.
In test [9] the test system is 786-0 renal.
The test system of test [10] is COLO 205 colon.

The panel holds about 83,000 compounds, 20% with a hit somewhere; the sample as a whole holds those more often.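 Method: cells in 96-well plates; compound added at one concentration; 48 h incubation; percent growth measured; values under 10 scored active.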 Values without a mark were called inactive. Calls of active or inactive are those of the source.

This passage reports growth results from PubChem BioAssay (NCI).

Consider `CC1(C)NCCC[C@]2(C)[C@H]3CC[C@@H]4[C@H]5[C@H](C(=O)/C=C/c6ccco6)CC[C@]5(CO)CC[C@@]4(C)[C@]3(C)CC[C@@H]12`, for which the growth in test [1] is 89.1%; in [2], 94.8%; in [3] it was 92.6%; in test [4] it was 91.8%; in [5], 56.2%; in test [6], 70.1%. Further, the growth is 88.3% in test [7], 87.2% in test [8], 74.4% in [9] and -2.99% (active) in [10].

Consider `Cc1ccc(NC(=O)Cc2ccc(/C=C/C(=O)c3ncc[nH]3)cc2)cc1`, for which the growth in test [1] was 41.6%; in test [2], 89.7%; in [3] it was 63.9%; in [4], 43.4%; in [5], 7.31% (active); in test [6], 82%. For the same molecule, the growth was 43.6% in [7], 62.1% in [8], 29.7% in [9] and 49.2% in test [10].

Take `CN1C(N2CCN(S(=O)(=O)c3ccccc3)CC2)=NS(=O)(=O)c2ccccc21`: the growth in test [1] is 98.2%; in [2] it was 112%; in [3] it was 82.6%; in test [4] it was 89%; in test [5], 103%; in test [6], 86.8%. Besides, the growth in [7] is 80.2%; in [8] it was 69.7%; in [9] it was 99.5%; in [10], 109%.

As for `O=C(CNCCN1CCOCC1)N1c2cccc3cccc(c23)N(C(=O)CNCCN2CCOCC2)C1c1cn(-c2ccccc2)nc1-c1cccc([N+](=O)[O-])c1`, the growth is 95.8% in test [1]; 81.4% in test [2]; 97.6% in [3]; 89.7% in [4]; 96% in test [5]; 53.2% in test [6]. For the same molecule, the growth in [7] is 75.3%; in test [8] it was 82.3%; in test [10] it was 52.8%.

Turning to `COc1ccc(/C=N/NC(=O)c2cnn3c2NC(c2ccccc2)C3)cc1OC` (stereo not drawn), the growth in [1] was 73.9%; in [2] it was 94.1%; in [3], 75.4%; in test [4] it was 60%; in test [5], 28.3%; in test [6] it was 73.2%. For the same molecule, the growth is 54.2% in [8], 76.2% in test [9] and 45.7% in [10].

For `Cc1ccc(-c2[nH][nH]c(=O)c2-c2nc3ccccc3s2)cc1`, the growth is 96.2% in test [1]; 95.1% in [2]; 105% in test [3]; 99.2% in test [4]; 105% in test [5]; 105% in [6]. Besides, the growth was 107% in test [8], 101% in test [9] and 106% in test [10].

As to `CCN(CC)CC[n+]1cc2cc(OC)c(OC)cc2c2ccc3cc4c(cc3c21)OCO4`, the growth in test [1] is 3.47% (active); in test [2] it was 29.7%; in test [3], -15.9% (active); in [4], -4.95% (active); in test [5] it was -65.7% (active); in test [6] it was 14.7%. Moreover, the growth in test [8] is -41.2% (active); in test [9], 3.36% (active); in test [10] it was 13.9%.

Regarding `O=C1Nc2ccc(F)cc2/C1=C\c1c(-c2ccccc2)nc2ccccn12`, the growth in [1] is 53.4%; in test [2], 91.5%; in test [3], 76.3%; in test [4], 72.5%; in [5], 81.5%; in test [6], 72.7%. Also, the growth in test [8] was 71.7%; in test [9], 75.4%; in test [10], 91.9%.

Take `CCCOc1ccc(/C=N/Nc2cc(C)nc3ccc(Cl)cc23)cc1`: the growth in test [1] was 75.9%; in test [2] it was 88.3%; in test [3], 62.1%; in [4], 75.2%; in test [5] it was -37.5% (active); in test [6] it was 69.2%. The growth was 36.9% in [8], -86.4% (active) in test [9] and -80.7% (active) in [10].

In the case of `O=C(Nc1ccc(Cl)cc1)c1cc(NCc2cc(O)ccc2O)ccc1O`, the growth is 93.2% in [1]; 95.2% in test [2]; 94.9% in [3]; 102% in test [4]; 98.7% in test [5]; 80.4% in test [6]. The growth in [8] is 80.7%; in test [9], 95.6%; in [10] it was 105%.

In the case of `CCOC(=O)c1cc(C(=O)c2ccc(OC)cc2)n2ccc(/C=C/c3cc[n+](CC(=O)c4ccc(OC)cc4)cc3)cc12`, the growth in [1] was 83.6%; in test [2], 90.7%; in [3] it was 86.3%; in test [4], 81.1%; in test [5] it was 75.1%; in test [6], 50.1%. The growth in [7] is 57.1%; in [8], 52.2%; in [10] it was 65.3%.

For `CCOC(=O)C1=C(CCl)NC(=O)NC1c1ccc2c(c1)OCO2` (stereo not drawn), the growth in [1] was 48.3%; in test [2], 88.5%; in test [3], 88.1%; in test [4], 53.8%; in [5], 76.9%; in [6], 60.1%. In addition, the results for the growth in test [8] and in [9] were 66.1% and 43.2%, respectively.

For the molecule `COc1cc2nc(-c3ccc(Cl)cc3)cc(OCCCN3CCCC3)c2cc1OC`, the growth is 62.8% in [1]; -13.5% (active) in test [2]; 58.5% in [3]; 45.3% in test [4]; 25.2% in [5]; 25% in [6]. Besides, the results for the growth in test [8], in test [9] and in test [10] were 41.5%, 67.4% and 21.5%, respectively.

`Fc1ccc2c(-c3cncn3CCc3ccccc3)c[nH]c2c1`: the growth is 86.2% in [1]; 75.9% in test [2]; 91.8% in [3]; 87.4% in test [4]; 92.7% in test [5]; 65% in [6]. The growth was 82% in [7], 87% in test [8] and 101% in test [10].
